Cruzain inh Det: inhibitors of Trypanosoma cruzi cruzain with detergent; purified cruzain, Z-FR-AMC fluorescence, 0.01% Triton; AID 1478; P25779; Potency, µM, without a hit: max response, negative = inhibition, most hits filed as inhibitors; 200,000 compounds, 0.43% hits;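 also: plate controls were neutral wells for no effect and buffer without enzyme for full effect; nearly all actives have a fitted effect of over 40% in size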
Target sequence (P25779 123-467 limits assumed): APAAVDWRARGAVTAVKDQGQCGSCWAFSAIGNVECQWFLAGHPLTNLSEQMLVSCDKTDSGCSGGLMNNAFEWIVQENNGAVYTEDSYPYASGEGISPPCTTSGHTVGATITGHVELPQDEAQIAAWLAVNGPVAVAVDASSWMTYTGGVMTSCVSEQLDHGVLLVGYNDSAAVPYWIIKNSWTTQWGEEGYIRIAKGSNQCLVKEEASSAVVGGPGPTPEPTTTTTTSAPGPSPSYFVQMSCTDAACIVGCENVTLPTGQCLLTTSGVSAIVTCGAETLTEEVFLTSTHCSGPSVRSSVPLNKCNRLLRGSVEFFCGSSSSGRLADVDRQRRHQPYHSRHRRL
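Z-FR-AMC hydrolysis (2 uM substrate) by cruzain (1.5 nM) monitored kinetically at ex 360/em 450 nm after 15 min room-temperature compound exposure; 0.01% Triton X-100, pH 5.5, 5 mM DTT.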
Cruzain noTriton: blocks cruzain activity in detergent-free assay; P25779; purified cruzain, Z-FR-AMC fluorescence, no detergent; Potency, µM, for the others: max response, negative = inhibition, most hits filed as inhibitors; 200,000 compounds, 2.3% hits;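 also: plate controls were enzyme without inhibitor for no effect and buffer without enzyme for full effect; nearly all actives have a fitted effect of over 40% in size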
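Purified cruzain at 1.5 nM, pre-incubated 15 min with compound at room temperature in 100 mM sodium acetate pH 5.5, 5 mM DTT, 0.00005% Triton X-100. Reaction started with 2 uM Z-FR-AMC; AMC fluorescence increase over 60 s gives rate.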
Papain inh: blocks papain protease activity, flagging nonselective cruzain hits; shares compounds with Cruzain inh Det; purified papain, Z-FR-AMC fluorescence cleavage; Potency, µM, for inactives: max response, negative = inhibition, hits mostly inhibitors; 410 compounds, 41% hits;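 also: 0% = no-compound wells and -100% = no-enzyme wells; nearly all actives have a fitted effect of over 35% in size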
Target sequence (P00784 whole entry, looked up): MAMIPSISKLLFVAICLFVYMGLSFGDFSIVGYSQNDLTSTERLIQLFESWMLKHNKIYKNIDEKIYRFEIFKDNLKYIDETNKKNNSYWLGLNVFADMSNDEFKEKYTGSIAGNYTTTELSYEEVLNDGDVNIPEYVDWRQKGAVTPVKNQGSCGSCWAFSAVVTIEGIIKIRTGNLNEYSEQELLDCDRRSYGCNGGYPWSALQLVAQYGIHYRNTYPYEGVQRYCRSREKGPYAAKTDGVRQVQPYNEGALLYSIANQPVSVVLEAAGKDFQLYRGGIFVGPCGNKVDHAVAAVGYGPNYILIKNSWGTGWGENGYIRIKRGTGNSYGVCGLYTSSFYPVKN
The depositor's hits bear a star; ? = inconclusive; / = no result given. An excerpt weighted towards active compounds, which were near 2.5% of everything screened. Calls follow the shape of the dose curve; as a rule, active = well fitted curve in the direction sought with a large enough effect; inconclusive = small, poorly fitted or top-dose-only effect, or another doubt; inactive = no such curve, though single readings can be large; an effect the other way counts as inactive or inconclusive. Potency is read from the fitted curve at half-maximal effect.

SMILES | Cruzain inh Det | Cruzain noTriton | Papain inh
Cn1cccc1/C=N/NC(=O)c1cc(-c2cccs2)nc2ccccc12 | -9.1% | -20.4% | /
CC(=O)c1ccc(NC(=O)CSc2nnc3c(n2)[nH]c2ccccc23)cc1 | -12.3% | ? | /
COc1ccc(NC(=O)c2oc3ccccc3c2NC(=O)c2cc3ccccc3o2)cc1 | -0.9% | ? | /
COCCn1c(SCC(=O)Nc2ccc3c(c2)OCCO3)nc2c(c1=O)SC(C)C2 (configuration not stated) | -0.4% | -19.4% | /
COc1ccc(-n2ncc3c2ncn2nc(COc4ccc(Cl)cc4)nc32)cc1 | -1.4% | -0.9% | /
CCCCN(C)CCCNC(=O)c1cc(=O)[nH]c2ccc(S(=O)(=O)N3CCCCC3)cc12 | 0.4% | 1.3% | /
CCOc1cccc(C(=O)N(Cc2ccc(N(C)C)cc2)CC2CCCO2)c1 (configuration not stated) | -1.1% | 6.2% | /
COc1cc(NC(=O)N2CCN(c3cc(-c4noc(C)n4)ccc3C)CC2)cc(OC)c1OC | -3.4% | ? | /
N#Cc1nc(Nc2ccccc2)nc(NC2CCCC2)n1 | / | / | 0.447µM*
Cn1cc(SCC(=O)Nc2ccc3c(c2)OCO3)c2ccccc21 | -5.9% | -17.4% | /
O=C1CC(c2ccc3c(c2)OCO3)c2cc(O)ccc2O1 (configuration not stated) | 0.1% | -11.4% | /
Cc1cccc(Nc2nc(C#N)nc(NC3CCCC3)n2)c1 | / | / | 0.447µM*
Cc1noc(/C=C/c2cccs2)c1S(=O)(=O)N1CCC(C(=O)Nc2ccc(F)c(Cl)c2)CC1 | -2.4% | ? | /
COc1ccc2c(c1)c1c(c(=O)n(-c3ccc(OC)c(OC)c3)c(=O)n1Cc1ccc(F)cc1)n2C | -2.1% | -4.6% | /
CCCSc1oc(-c2ccco2)nc1S(=O)(=O)c1ccc(Cl)cc1 | -25.5% | 1.3% | /
Cc1ccc2[nH]c(=O)c(NC(N)=S)nc2c1 | 1.78µM* | 1.58µM* | 1.5%
Cc1cccc(C)c1-n1c(C)cc(/C=N/NC(N)=S)c1C | -16.3% | ? | /
CCC(=O)N1CCN(c2nc3ccccc3s2)CC1 | -2.7% | -2.5% | /
C/C(CC(=O)Nc1cc(Cl)ccc1Cl)=N\NC(N)=S | 1µM* | 1µM* | 2.82µM*
O=C(NCCCc1ccccc1)c1ccccc1 | 5.2% | 1.2% | /
COc1ccc(NS(=O)(=O)c2cc(NC(=O)/C=C/c3ccccc3OC)ccc2N2CCCCC2)cc1 | -3.2% | 3.16µM* | 10.6%
N#Cc1nc(Nc2cccc([N+](=O)[O-])c2)nc(NC2CCCC2)n1 | / | / | 2.82µM*
Cc1c(Br)c([N+](=O)[O-])nn1CCCC(=O)Nc1sc2c(c1C#N)CCC2 | -16.0% | 1.0% | /
CCc1ccc(N2C(=O)CSC23C(=O)N(Cc2cccc(F)c2)c2ccccc23)cc1 (configuration not stated) | 0.4% | -3.9% | /
Cc1ccc(NC(=S)/N=C(\N)Nc2nc(C)c3ccccc3n2)cc1C | -2.3% | ? | /
SMILES | Cruzain inh Det | Cruzain noTriton | Papain inh
CCOC(=O)c1c(-c2ccccc2)oc2cc(Br)c(OCc3ccccc3)cc12 | 0.0% | 3.5% | /
Cc1ccc(N2CC(C(=O)NCCS(=O)(=O)N3CCN(c4ccccc4F)CC3)CC2=O)cc1 (configuration not stated) | -0.1% | 3.0% | /
CCC(C)[C@@H](NC(=O)OC(C)(C)C)c1nnc(S(=O)(=O)Cc2cccc(C)c2)o1 (some centres not stated) | 3.16µM* | 7.94µM* | 12.6µM*
CCCOc1cccc(C(=O)Nc2cccc(-c3nc4ncccc4o3)c2C)c1 | -0.5% | 8.2% | /
CCc1ccc(-c2nc3c(=O)n(C)c(=O)nc-3n(CC)n2)cc1 | / | / | -8.6%
CCN(CC)S(=O)(=O)c1ccc(OC)c(NC(=O)c2cc([N+](=O)[O-])ccc2Cl)c1 | 2.0% | -0.8% | /
Cc1cccc(N2CCN(C(=O)CN3C(=O)COc4ccc(S(=O)(=O)N5CCOCC5)cc43)CC2)c1C | -5.0% | ? | /
Cc1ccccc1-n1c(C)cc(/C=C2/C(=N)N3C(c4ccccc4)=CSC3=NC2=O)c1C | -0.7% | 3.16µM* | 13.3%
Cc1cccc(OCCCn2c(CCNC(=O)C3CCCCC3)nc3ccccc32)c1 | 2µM* | -4.0% | 15.8µM*
CCOC(=O)CNC(=O)C1CCCCC1 | / | / | -17.6%
CCN=C(NCC)SC1CC(=O)N(c2ccc(OC)cc2)C1=O (configuration not stated) | 2.1% | 0.9% | /
Cc1ccccc1-c1nc2c(=O)n(C)c(=O)nc-2n(C)n1 | / | / | -11.1%
COc1cc(CN(C(=O)COc2ccc(Cl)c(C)c2)c2ccccn2)cc(OC)c1OC | -7.8% | ? | /
N#Cc1nc(Nc2cccc(Br)c2)nc(NC2CCCC2)n1 | / | / | 1.26µM*
COc1cc(/C=N/NC(=O)c2cc(-c3cccn3C)n[nH]2)cc(OC)c1OC | -1.7% | 5.8% | /
CCSc1nnc(NC(=O)c2ccc(Br)s2)s1 | -1.9% | 25.1µM* | 13.6%
Cc1cc2oc(C(=O)N(Cc3ccccc3)C3CCS(=O)(=O)C3)cc(=O)c2cc1C (configuration not stated) | -2.3% | -6.7% | /
COc1ccccc1NC(=O)CSc1nc2ccccc2c(=O)n1CCC(=O)NC1CCCCC1 | 1.5% | -7.7% | /
O=c1cc(-c2ccccc2F)nc(-c2ccccc2F)o1 | 4.47µM* | 7.94µM* | 7.6%
Cc1cc(OCCn2c(CCNC(=O)C3CCCCC3)nc3ccccc32)ccc1Cl | 2.51µM* | -15.4% | -6.4%
O=C(CSc1ncnc2scc(-c3ccc(Cl)cc3)c12)NCc1ccc2c(c1)OCO2 | -0.7% | ? | /
CCn1c(=O)n(-c2ccc3c(c2)OCO3)c2nc(-c3ccc(C(C)C)cc3)nc(C(N)=O)c21 | -0.5% | -9.6% | /
CCn1c(N2CCN(S(=O)(=O)c3ccccc3C(F)(F)F)CC2)nc2ccccc21 | 1.3% | 11.1% | /
O=c1cc(-c2ccccc2Cl)oc2c(NS(=O)(=O)c3cc(Cl)cc(Cl)c3O)ccc(O)c12 | 25.1µM* | 4.7% | 4.47µM*
S=C(NC1CCCCC1)N(CCc1nc2ccccc2[nH]1)C1CCCC1 | 12.6µM* | 10.5% | 6.6%
SMILES | Cruzain inh Det | Cruzain noTriton | Papain inh
CNS(=O)(=O)c1cn(CC(=O)Nc2ccc(C)cc2C)cc1S(=O)(=O)NC | 0.6% | 18.0% | /
Cc1cc(NC(=O)Cc2cccs2)no1 | -18.4% | -27.6% | -17.5%
CCCNC(=O)CN1C(=O)c2c(c3ccccc3n2C)C1c1ccc(OC)cc1 (configuration not stated) | -4.2% | ? | /
CCOc1ccc(/C=C/c2nc(C#N)c(Nc3ccc(OC)cc3)o2)cc1 | -0.2% | -25.3% | /
CC1CCN(c2oc(-c3cccc4ccccc34)nc2C#N)CC1 | 31.6µM* | ? | 39.8µM*
O=C(OCc1nc2scc(-c3ccccc3)c2c(=O)[nH]1)c1cc([N+](=O)[O-])ccc1Cl | -3.8% | ? | /
COc1ccc(CN2CCN(CC(O)Cn3c4ccccc4c4ccccc43)CC2)cc1 (configuration not stated) | -0.4% | 9.9% | /
Cc1cc(OCC(=O)Nc2ccc(N3CCCC3)cc2)cc(C)c1Cl | ? | 3.98µM* | 3.3%
O=C(NCCc1ccccc1)C(=O)NCC(c1ccco1)S(=O)(=O)c1cccs1 (configuration not stated) | 1.1% | 5.6% | /
CCOC(=O)CSc1nc2sc3c(c2c(=O)n1CC)CCCC3 | 0.0% | 1.6% | /
Cc1cccc(C)c1OCCn1c(CCNC(=O)C2CCCCC2)nc2ccccc21 | 3.55µM* | 5.3% | -25.9%
CCCCNC(=O)c1ccc2nc(-c3cccs3)c(-c3cccs3)nc2c1 | / | / | -5.4%
CC[C@H](C)N(C)C(=O)c1cc2ccccc2c(-c2ccccc2Cl)n1 | -4.2% | ? | /
C/C(=N/NC(=O)c1cccs1)c1ccc(NC(=O)COc2ccc(Cl)cc2Cl)cc1 | -6.6% | ? | /
O=c1cc(-c2cccc(Br)c2)nc(-c2ccccc2F)o1 | 8.91µM* | 10µM* | 0.6%
CCC(C)NC(=O)c1ccc2nc(-c3ccco3)c(-c3ccco3)nc2c1 (configuration not stated) | / | / | 15.8µM*
COc1ccccc1-c1cc(C(=O)Nc2cc(Cl)ccc2O)no1 | -3.2% | -13.3% | /

Screening data (PubChem BioAssay)
